PHOSPHO1 block – inhibitors of human PHOSPHO1 phosphatase. recombinant PHOSPHO1, absorbance phosphatase assay. inhibition, % at 13.3 µM. 290,000 tested, 1.1% active. AID 1565; in the data active = inhibition above about 60%
Cardio protect – modulators protecting cardiomyocytes from myocardial damage. H9c2 cardiomyocytes, H2O2 injury protection, ATPLite, 2 h. AID 588492. protection from H2O2 cell death, % at 20 µM. 360,000 tested, 0.63% active;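 active = compounds giving at least 50% protection of heart cells from peroxide-induced death in the single-dose screen, raw or plate-pattern-corrected value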;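 note: 0% = DMSO wells with peroxide and 100% = DMSO wells without peroxide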
Cl transport mod – modulates chloride dependent transport by human KCC2 | Q9H2X9 | KCC2 cells, thallium flux FluoZin-2 fluorescence | B-score of Tl+ flux slope (higher = more flux/activation; lower = inhibition) at 10 µM | 190,000 tested, 2.2% active | AID 1456;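 active = thallium flux slope and its plate-corrected score both differing from the plate sample mean at a set confidence after two filtering rounds, in either direction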;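 note: slope of fluorescence scaled to starting intensity during 10 to 20 s after thallium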
Target sequence (Q9H2X9 whole entry, looked up): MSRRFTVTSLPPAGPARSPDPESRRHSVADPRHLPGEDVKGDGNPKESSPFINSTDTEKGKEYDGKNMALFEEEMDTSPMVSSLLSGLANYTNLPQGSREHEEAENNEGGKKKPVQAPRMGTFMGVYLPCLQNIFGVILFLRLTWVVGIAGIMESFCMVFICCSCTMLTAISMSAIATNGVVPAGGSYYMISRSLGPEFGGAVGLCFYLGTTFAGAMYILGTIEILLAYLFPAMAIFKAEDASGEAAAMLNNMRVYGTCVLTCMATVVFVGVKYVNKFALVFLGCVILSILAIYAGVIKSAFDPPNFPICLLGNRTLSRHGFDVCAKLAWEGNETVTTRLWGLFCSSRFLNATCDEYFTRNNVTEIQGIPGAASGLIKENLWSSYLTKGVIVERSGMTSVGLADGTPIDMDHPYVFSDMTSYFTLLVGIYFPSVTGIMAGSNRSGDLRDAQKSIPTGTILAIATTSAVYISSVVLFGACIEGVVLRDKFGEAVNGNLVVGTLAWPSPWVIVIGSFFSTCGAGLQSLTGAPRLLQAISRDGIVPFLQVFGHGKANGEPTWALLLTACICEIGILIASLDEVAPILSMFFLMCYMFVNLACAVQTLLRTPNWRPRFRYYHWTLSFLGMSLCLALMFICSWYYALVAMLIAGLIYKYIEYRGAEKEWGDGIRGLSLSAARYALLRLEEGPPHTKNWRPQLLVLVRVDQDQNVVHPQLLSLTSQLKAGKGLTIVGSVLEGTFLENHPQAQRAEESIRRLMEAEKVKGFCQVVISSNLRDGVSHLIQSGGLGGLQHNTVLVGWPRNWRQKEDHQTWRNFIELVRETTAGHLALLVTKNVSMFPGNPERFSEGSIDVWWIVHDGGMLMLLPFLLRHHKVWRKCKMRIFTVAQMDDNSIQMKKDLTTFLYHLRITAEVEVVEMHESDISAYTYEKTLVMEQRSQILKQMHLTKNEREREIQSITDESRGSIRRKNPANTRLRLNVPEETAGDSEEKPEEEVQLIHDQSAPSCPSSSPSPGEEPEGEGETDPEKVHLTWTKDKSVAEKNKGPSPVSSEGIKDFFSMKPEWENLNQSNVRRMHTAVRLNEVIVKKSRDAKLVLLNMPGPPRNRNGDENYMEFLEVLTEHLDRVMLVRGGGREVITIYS
Calb FLC – C. albicans growth modulation with fluconazole | C. albicans CaCi-2 (fluconazole-resistant clinical isolate) + fluconazole, Alamar Blue growth, 48 h | growth inhibition, % (test concentration not listed) | 300,000 tested, 0.57% active | AID 1979;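 active = growth inhibition above about 58% in most replicates, limit read from the data, passing the limit was not always enough; inconclusive = exactly half the replicates above a set limit; inactive = most replicates below a set limit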;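 note: all wells also contain fluconazole at 8 µg/ml as a sub-toxic cotreatment; 0% = median of DMSO wells and 100% = median of geldanamycin control wells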
Efflux pump inh – blocks antifungal efflux pumps in multiplex yeast assay. 330,000 tested, 0.44% active. inhibition, % at 10 µM. AID 485275. S. cerevisiae Candida pump triplex, Nile Red efflux;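 active = plate passing quality check with inhibition over a set limit, or well fluorescence over plate mean plus 4 SD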;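 note: Nile Red retained in pooled yeast measured as flow cytometry median fluorescence; 0% = buffer negative control and 100% = Enniatin B positive control; higher means more Nile Red kept so more efflux inhibition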
Cmpd fluor yeast – flagged as fluorescent in efflux inhibitor counter-screen | shares compounds with Efflux pump inh | S. cerevisiae AD/pABC3, compound fluorescence, flow cytometry | fluorescence ratio to DMSO, % at 10 µM | 1,700 tested, 4% active | AID 588517;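 active = fluorescence ratio to DMSO above its plate's cutoff, the plate mean ratio plus 5 SD, cut at about 210% in these data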;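 note: unstained yeast with no Nile Red so the signal is compound autofluorescence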
CaMdr1 efflux inh – inhibitors of Candida albicans Mdr1 efflux pump | shares compounds with Efflux pump inh | S. cerevisiae AD/CaMDR1, Nile Red efflux, flow cytometry | inhibition, % at 10 µM | 1,700 tested, 1% active | AID 588518; in the data active = inhibition above about 26%;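 note: 0% = DMSO vehicle and 100% = reference inhibitor; higher means more Nile Red retained so more efflux inhibition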
Cdr2 pump inh – blocks the Candida albicans Cdr2 efflux pump in yeast; Nile Red retention ratio vs DMSO, % at 10 µM; S. cerevisiae AD/CaCDR2, Nile Red retention, flow cytometry; shares compounds with Efflux pump inh; 1,700 tested, 4% active; in the data active = Nile Red retention ratio vs DMSO above about 190%;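 note: higher ratio means more blocking of Cdr2 efflux of the dye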
CaCdr1 efflux inh – Candida Cdr1 efflux pump inhibition | shares compounds with Efflux pump inh | inhibition, % at 10 µM | S. cerevisiae AD/CaCDR1, Nile Red efflux, flow cytometry | 1,700 tested, 1% active | AID 588522;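 active = inhibition above the screen-wide mean plus twice its standard deviation, cut at about 32% in these data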
* marks the source's active call; other numbers are inactive results; u = inconclusive; x = no result shown. The list is not random: actives were taken first. Their share in the collection is about 3.3%.

SMILES	PHOSPHO1 block	Cardio protect	Cl transport mod	Calb FLC	Efflux pump inh	Cmpd fluor yeast	CaMdr1 efflux inh	Cdr2 pump inh	CaCdr1 efflux inh
COc1ccc(-c2nc(Cn3c(SCc4cccc(F)c4)nc4ccncc43)c(C)o2)cc1OC	30	0	-0.69	2	0.5*	108	1	106	0
O=c1c2ccccc2sc2ccc(NCCCN3CCOCC3)cc12	x	-7	x	-5	0	x	x	x	x
CCCCn1c(N)c(N(CC(C)C)C(=O)CSc2nnc(-c3ccc(Cl)cc3)o2)c(=O)[nH]c1=O	x	1	x	x	0	x	x	x	x
Cc1ccc(NC(=S)NC(=O)c2ccccc2)cc1NC(=S)NC(=O)c1ccccc1	33	-6	2.5	-5	0.7*	105	0	97	0
COC(=O)c1ccc(/C=C(\C#N)c2nc3ccccc3s2)cc1	38	-9	0.58	6	0	102	0	120	0
COc1cc(OC)c(OC)cc1/C=N/NC(=O)C[n+]1ccccc1	-12	5	0.36	3	7.6*	93	0	83	0
Cc1occc1C(=O)NCc1ccc2c(c1)OCO2	10	5	1	-4	0	x	x	x	x
CCn1c(C)nc2cc(C#N)ccc21	-83	-4	1.1	-36	0	x	x	x	x
O=C(c1ccc2c(c1)OCO2)N1CCC2(CC1)Oc1ccc(F)cc1C(=O)C21CC(c2ccccc2)=NO1 (centres undefined)	9	16	-1.4	77*	85*	92	81*	94	50*
CCCCNC(=O)CSc1nnc(Cc2ccc(Cl)c(Cl)c2)c(=O)[nH]1	26	0	x	6	0	x	x	x	x
COc1cc(/C=C2\N=C(c3ccccc3)OC2=O)ccc1OCc1c(C)no[n+]1[O-]	4	16	-0.024	5	10*	106	0	136	0
CC1CCCCC1NC(=O)C(Cc1ccccc1)NS(=O)(=O)c1cccs1 (centres undefined)	7	15	x	7	0	x	x	x	x
CC1Cc2cc(S(=O)(=O)N3CCCCC3)ccc2N1C(=O)C1CCC1 (centres undefined)	43	-4	x	0	0	102	0	98	0
CC[n+]1c(/C=C/C=C/N(C(C)=O)c2ccccc2)sc2ccccc21	54	-21	x	89*	1.3*	309*	2	125	1
CC1CN(C(=O)c2ccccc2OCc2ccc(Cl)cc2Cl)CC(C)O1 (centres undefined)	x	7	x	x	0	x	x	x	x
CCOc1ccccc1-c1nc(C(N)=O)c2[nH]c(=O)n(-c3ccc(F)cc3)c2n1	5	1	-2	-1	1	101	0	120	0
CCOc1ccccc1N1CCN(C(=O)c2cc(-c3cc(OC)ccc3OC)nc3ccccc23)CC1	38	48	x	-2	0	x	x	x	x
CCCCN(C(=O)CSc1nc2ccccc2n1CC)C1CCS(=O)(=O)C1 (centres undefined)	x	2	x	x	0	x	x	x	x
COc1ccc(S(=O)(=O)NCCSCc2ccco2)cc1C	x	-2	-1.8	17	0	x	x	x	x
Cc1cc(NC(=O)CCC(=O)N(Cc2ccco2)C(C(=O)NC2CCCCC2)c2cccs2)no1 (centres undefined)	15	17	0.054	-2	0	x	x	x	x
O=C(NCCOc1ccc2ccccc2c1)c1cncc(Br)c1	27	-5	-0.4	-2	0	x	x	x	x
OCc1cccc[n+]1Cc1ccccc1	x	4	x	0	0	x	x	x	x
CSc1nc(-c2ccccc2)nc(N2CCOCC2)c1C(C)=O	12	2	-2.4	10	0	97	0	104	0
COc1ccc2c(c1)N(C)/C(=C/c1cccc[n+]1C)S2	33	-12	x	-7	1.1*	196	2	106	1
CCCCc1nnc(NC(=O)COc2ccc3c(C)cc(=O)oc3c2)s1	8	x	0.28	4	0	100	0	100	0
SMILES	PHOSPHO1 block	Cardio protect	Cl transport mod	Calb FLC	Efflux pump inh	Cmpd fluor yeast	CaMdr1 efflux inh	Cdr2 pump inh	CaCdr1 efflux inh
COc1ccc(/C=N/NC(=O)c2nc(Cl)c(Cl)c(N)c2Cl)cc1COc1ccc(F)cc1F	1	-2	-3	0	1.0*	106	0	114	1
O=C(/C=C/c1ccc(Br)cc1)c1ccc(NC(=O)c2ccco2)cc1	-14	-1	-0.17	-6	5.8*	107	0	108	0
O=[N+]([O-])c1cccc(-c2nc3ccccc3s/c2=N/O)c1	-1	-12	-2.6	21	0.7*	116	0	116	0
Cc1ccc2nc(CCl)[n+]([O-])c(-c3ccccc3)c2c1	-1	2	x	3	0	x	x	x	x
CS(=O)(=O)Nc1ccc2c(c1)[C@@H]1C[C@@H](CC(=O)NCc3cccnc3)O[C@H](CO)[C@@H]1O2	x	7	x	x	x	x	x	x	x
COc1ccc(OC)c(-c2csc(NC(=O)CN3C(=O)C4CCCCC4C3=O)n2)c1 (centres undefined)	x	-3	x	1	0.4*	103	0	82	0
Cn1c(=O)c2cc(S(=O)(=O)NCCC(=O)NC3CCCCCCC3)ccc2n(C)c1=O	13	0	1.1	0	8.2*	98	0	102	0
COc1ccc(CNC(=O)C2CCN(C(=O)c3csc(Nc4ccc(C)cc4)n3)CC2)cc1	40	9	x	1	1	x	x	x	x
O=C(c1cc(COc2c(F)cccc2F)on1)N1CC[C@@H]2CCCC[C@H]2C1	x	-17	x	x	x	x	x	x	x
CC1(C(=O)NS(=O)(=O)Cc2cccc(Cl)c2)CCN1C(=O)c1ccc(C2CCCCC2)cc1 (centres undefined)	x	-5	x	x	x	x	x	x	x
CSc1nsc(SC)c1C(=O)NC(=O)Nc1cccnc1	55	4	0.52	22	0.8*	107	0	112	0
CC(=O)OCCCNc1cc(Sc2ccc(C)cc2)c2nonc2c1[N+](=O)[O-]	14	15	-0.06	6	13*	88	0	103	1
Cc1ccccc1OCCNc1cc(N2CCN(CCO)CC2)ccc1[N+](=O)[O-]	-4	14	-1.2	2	19*	107	0	95	0
COc1cccc(C(C(=O)NC(C)(C)C)N(C(=O)CCC(=O)Nc2cc(C)on2)C(C)(C)C)c1OC (centres undefined)	3	0	0.13	-6	0	93	0	98	0
CS(=O)(=O)c1ccc(Cl)c(NC(=O)c2cccc(Br)c2)c1	-1	3	-1.2	7	5.8*	100	0	90	0
CN(c1ccccc1)S(=O)(=O)c1ccc(C(=O)N2CCc3ccccc3C2)cc1	-46	-1	-2	-15	0	x	x	x	x
CC(=O)Oc1ccccc1-c1nc(/C=C/c2ccccc2)no1	29	-1	x	6	0	x	x	x	x
